HPGD block: inhibitors of human 15-hydroxyprostaglandin dehydrogenase (HPGD) | purified HPGD, NADH fluorescence kinetic, PGE2 substrate | Potency, µM, for inactives: top-dose activity change, negative = inhibition, usual class: inhibitors | 150,000 compounds, 4.3% hits; active = well fitted inhibition curve with a large enough effect, not every such curve was filed as active; inconclusive = small, poorly fitted or top-dose-only effect, or another doubt; inactive = no such curve, though single readings can be large or run the other way
Target sequence (P15428 whole entry, looked up): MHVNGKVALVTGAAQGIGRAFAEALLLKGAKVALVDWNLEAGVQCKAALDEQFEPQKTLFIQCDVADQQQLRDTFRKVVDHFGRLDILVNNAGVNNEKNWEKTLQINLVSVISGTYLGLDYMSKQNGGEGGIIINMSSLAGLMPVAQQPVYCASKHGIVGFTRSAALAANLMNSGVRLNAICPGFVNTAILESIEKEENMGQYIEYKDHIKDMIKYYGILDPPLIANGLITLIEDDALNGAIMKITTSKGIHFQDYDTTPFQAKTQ
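NADH formation kinetics: reaction with 30 uM PGE2 and 1 mM NAD+ (final), 20 nM enzyme, Tris-HCl pH 8 with Tween 20, after 15 min compound preincubation at room temperature. Fluorescence change, last versus first of five reads.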
Tau ThT inhib: tau fibrillization inhibition (ThT binding); P10636; recombinant tau K18 P301L, heparin-induced fibrillization, ThT fluorescence; Potency, µM (highest dose often 57.4 µM), inactives show at the top dose activity, negative = inhibition, usual class: inhibitors; 270,000 compounds, 2.1% hits; AID 1460; note: nearly all actives have a fitted effect of over 55% in size
Target sequence (P10636 561-689 P618L limits assumed): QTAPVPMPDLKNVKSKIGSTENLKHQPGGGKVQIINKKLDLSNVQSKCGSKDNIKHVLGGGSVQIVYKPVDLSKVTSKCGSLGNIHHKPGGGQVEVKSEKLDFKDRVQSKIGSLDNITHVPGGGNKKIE
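Recombinant human tau K18 fragment […] carrying P301L, 15 uM unlabeled plus 0.24 uM Alexa 594-labeled, was fibrillized with 20 uM heparin in 100 mM sodium acetate pH 7 for 6 hr at 37 C; 30 uM ThT fluorescence read after 1 hr.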
ALDH1A1 inh: ALDH1A1 (human) enzyme inhibition; P00352; Purified ALDH1A1, NADH fluorescence, propionaldehyde substrate; Potency, µM (series often up to 75.3 µM), without a hit: at the top dose activity, negative = inhibition, most hits filed as inhibitors; 220,000 compounds, 7.3% hits; active = well fitted inhibition curve with a large enough effect, not every such curve was filed as active; inconclusive = small, poorly fitted or top-dose-only effect, or another doubt; inactive = no such curve, though single readings can be large or run the other way;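 note: plate controls were no enzyme wells and a reference inhibitor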
Tau fibril FP: blocks human tau fibril formation measured by polarization; P10636; Potency, µM (highest dose often 57.7 µM), for inactives: top-dose activity, negative = inhibition, hits mostly inhibitors; 280,000 compounds, 0.39% hits; K18 P301L tau heparin fibrillization, Alexa594 FP, 6 h; note: nearly all actives have a fitted effect of over 55% in size
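FP of Alexa 594-tau after heparin (20 uM) induction. Substrate: human K18 P301L, 15 uM unlabeled, 0.24 uM labeled. Buffer 100 mM sodium acetate pH 7. 6 hr, 37 C.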
NPSR antagonist: neuropeptide S receptor (human) antagonism, cAMP | CHO-NPSR cells, cAMP TR-FRET, antagonist mode | 220,000 compounds, 1% hits | AID 1461 | Potency, µM (top dose mostly 38.3 µM), for inactives: at the top dose activity change, negative = inhibition, hits mostly inhibitors | Q6W5P4; note: nearly all actives have a fitted effect of over 50% in size
Tau fluor cs: counter-screen for tau fibril formation inhibitors | Potency, µM (titrated, usually from 57.7 µM), without a hit: top-dose activity change, negative = decrease | 280,000 compounds, 0.93% hits | tau K18 P301L (four-repeat tau fragment) Alexa594 fluorescence, heparin fibrillization; note: nearly all actives have a fitted effect of over 55% in size
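Human K18 P301L tau (15 uM unlabeled plus 0.24 uM Alexa 594-labeled, final) in 100 mM sodium acetate pH 7 was mixed with compound and 20 uM heparin and incubated 6 hr at 37 C.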
* = called active by the depositor; ? = inconclusive; / = not tested or not shown; ! = a repeat was not active; [ ] = another dose, or the depositor's remark. A selection: hits, their analogues and other compounds. The true share with any hit is near 9.5%. Unless noted, calls come from the whole dose curve; as a rule, active = well fitted curve in the direction sought with a large enough effect; inconclusive = small, poorly fitted or top-dose-only effect, or another doubt; inactive = no such curve, though single readings can be large; an effect the other way counts as inactive or inconclusive. Unless noted, % is set by controls: 0 for no effect and ±100 for the full control effect; potency is the fitted concentration of half-maximal effect.

SMILES	HPGD block	Tau ThT inhib	ALDH1A1 inh	Tau fibril FP	NPSR antagonist	Tau fluor cs
CCN(CC(=O)Nc1ccc(C)c(F)c1)CC(=O)NC(C)C	/	7%	3.2µM*	-2%	8%	1%
Cc1sc(-c2ccncc2)nc1OC(=O)c1ccc(Cl)cc1	-11%	?	2%	-4%	-8%[46.1 µM]	-19%
CCCCNC(=O)c1ccc2c(SCC(=O)O)c3c(nc2c1)CCCC3	13µM*	-2%	?	-5%	0%	-7%
COc1cc2c(cc1OC)CN(Cc1ccc(C)s1)CC2	-10%	-17%	28µM*	2%	-7%[46.1 µM]	-9%
CCn1c(=O)c2cc(C(=O)N(C)c3ccccc3F)sc2c2ccccc21	/	-15%	25µM*	7%	?	-9%
COc1ccc(NC(=O)c2c(NC(=O)COc3ccccc3)sc3c2CCCCC3)cc1	/	9%	/	2%	/	1%
CCN(CC)c1ccc(/C=N/NC(=O)c2cnccn2)cc1	/	14µM*	22µM*	-4%	3%	-17%
Cn1ncc(Cl)c(Oc2ccccc2)c1=O	-17%	-3%	10%	-3%	2%[46.1 µM]	2%
COc1ccc(NCc2nnc(SCC(=O)Nc3cc(C(F)(F)F)ccc3Cl)o2)cc1	-14%	?	28µM*	-13%	-12%[46.1 µM]	?
Oc1ccc(N=C/C=C/c2cccc(Br)c2)cc1-c1nc2ccccc2s1	-24%	6.3µM*	?	-15%	1%	?
C=CCNC(=S)Nc1ccc(Br)cc1F	-6%	-6%	2%	5%	13%	-5%
CCOc1ccc(N2C(=O)/C(=C/c3cccs3)N(CC(=O)OC)C2=S)cc1	-4%	18%	10%	-4%	-15%[46.1 µM]	8%
Cc1cc(Br)ccc1-n1[nH]c(C)c(C=Nc2cccc3nsnc23)c1=O	/	14µM*	-6%	?	-46%	?
COc1cccc(CNC(=O)c2nn(-c3ccc(C)cc3)c(=O)c3c2c2ccccc2n3C)c1	/	-2%	/	-7%	/	-13%
CCOc1ccccc1N1C(=O)CC(Nc2ccc(N3CCOCC3)cc2)C1=O (stereo unspecified)	-16%	3%	7.9µM*	2%	-10%[46.1 µM]	-5%
CCc1cc2ccc(C)cc2nc1SCC(=O)Nc1cc(C)on1	/	2%	25µM*	-1%	17%	-4%
CCOC(=O)COc1ccc(S(=O)(=O)c2ccc(OCC(=O)OCC)cc2)cc1	-3%	-8%	-5%	4%	?	-14%
Cc1ccc(-c2csc(NC(=O)c3ccc(-c4ccccc4)cc3)n2)o1	?	?	20µM*	-2%	-11%[46.1 µM]	-17%
Cc1ccc(S(=O)(=O)Nc2nc3c(s2)C(=O)CC(C)(C)C3)cc1	/	3%	32µM*	-10%	-14%	4%
COc1ccc(C(=O)OCC(=O)Nc2cc(S(=O)(=O)N3CCOCC3)ccc2N2CCCC2)cc1	/	-1%	-7%	6%	-13%	-4%
CC1CCc2c(sc(NC(=O)C3CCCO3)c2C#N)C1 (stereo unspecified)	/	0%	?	-7%	-1%	-5%
CC(C)CN1C(=O)/C(=C(/C#N)C(=O)NC2CCCCC2)c2ccccc21	/	18µM*	5µM*	?	-17%	-13%
Cc1ccc(S(=O)(=O)C(CNS(=O)(=O)c2ccc(F)c(C(F)(F)F)c2)c2ccco2)cc1 (stereo unspecified)	/	-8%	/	-1%	/	?
COc1ccc(NC(=O)/C(C#N)=C/c2cc(C)n(-c3ccc(F)cc3)c2C)cc1	/	-9%	/	-7%	/	2%
CC(OC(=O)c1ccc([N+](=O)[O-])s1)C(=O)Nc1ncc(Cl)cc1Cl (stereo unspecified)	-6%	-10%	6.3µM*	-15%	-16%	-13%
SMILES	HPGD block	Tau ThT inhib	ALDH1A1 inh	Tau fibril FP	NPSR antagonist	Tau fluor cs
O=C(Nc1ccc(F)cc1)c1cccnc1NCCc1ccccc1	-12%	-4%	-3%	13µM*	-46%	?
Oc1ccc(NCc2ccccc2OCc2ccccc2F)cc1	-23%	16µM*	18µM*	22µM*!	?	7.9µM*[quencher]
CC(=O)c1c(C)[nH]c(C(=O)CSc2nnc(-c3cccs3)n2Cc2ccccc2)c1C	?	2%	13µM*	1%	-11%[46.1 µM]	3%
O=C1c2ccccc2NC(c2ccc(O)cc2)N1Cc1ccco1 (stereo unspecified)	?	-5%	?	11%	-18%[46.1 µM]	-15%
CCOC(=O)c1c(N)sc(=S)c2c1CCC2	?	25µM*	32µM*	?	-16%[7.67 µM]	?
O=C1C=C(c2ccccc2)C[C@H](c2cccs2)[C@H]1n1nnc([N+](=O)[O-])n1	-20%	?	10µM*	7%	-13%[46.1 µM]	?
CCOC(=O)c1c(-c2ccc(F)cc2)csc1NC(=O)C1CCCO1 (stereo unspecified)	/	-8%	11µM*	-4%	56%	-19%
CCCCC(CC)CNC(=O)c1ccc(Cn2c(=O)[nH]c3cc(OC)c(OC)cc3c2=O)cc1 (stereo unspecified)	/	3%	/	?	/	?
COc1ccc(-c2cnnc(N/N=C/c3ccc(-c4ccc([N+](=O)[O-])cc4)o3)n2)cc1	/	10%	3%	8%	5%	16%
N#Cc1c(-c2ccccc2)nc(-c2ccncc2)[nH]c1=O	/	2%	-5%	-2%	8%	4%
COCCn1nnnc1C(c1cc2cc(C)ccc2[nH]c1=O)N1CCN(C2CCCCC2)CC1 (stereo unspecified)	?	-10%	?	-1%	0%[46.1 µM]	1%
CC(=O)C1=C(C)Nc2ncnn2C1c1ccccc1Cl (stereo unspecified)	/	-21%	25µM*	-2%	-6%[46.1 µM]	-21%
CCCC(=O)Nc1sc2c(c1C(=O)OCC)CC(C)(C)OC2	/	-6%	?	-16%	14%	-11%
COC(=O)c1ccc(/C=N/OCC(=O)NC2CCCC(C)C2C)cc1 (stereo unspecified)	11µM*	-16%	2%	-4%	?	-13%
CCCCCc1cc(O)c2c(C)cc(=O)oc2c1	-20%	-5%	1.8µM*	-3%	-10%[46.1 µM]	-6%
Cc1ccc(NC(=O)c2cnc(SCC(=O)N3CCCc4ccccc43)n(C)c2=O)cc1	/	2%	/	-10%	/	-5%
CC(C)NC(=S)N=Nc1c(O)[nH]c2ccc([N+](=O)[O-])cc12	/	?	10µM*	6%	-43%	?
CC(C)(C)C(=O)NC(c1ccc(Cl)cc1)[C@]1(C)C[C@H]1C1CCCCC1 (stereo partly specified)	-15%	-17%	?	5%	/	-9%
COc1cc(/C=C2\S/C(=N/S(=O)(=O)Cc3ccccc3)NC2=O)c([N+](=O)[O-])cc1OC	/	?	/	-8%	-3%	-27%
Cc1nn(-c2ccc(Cl)cc2)c2sc(C(=O)N3CCN(C(=O)c4ccco4)CC3)cc12	-13%	?	3%	1%	-8%[46.1 µM]	-2%

Screening data as filed in PubChem.
